From PubChem BioAssay come the findings set out here.

Calls of active or inactive are those of the source. Unless noted, no rule for the calls is given here.

Experiment [1] is described as follows: anti-His antibody binders, primary screen, artefact control for SMM control protein annotation, biochemical, small-molecule microarray, 635 nm fluorescence (AID 1128).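 Also: score merges feature fluorescence with signal-to-noise for each printed compound spot.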 To be noted: anti-His Alexa647 antibody binding, higher = more signal.
The test system of experiment [2] is Human papillomavirus type 1a E7 protein (residues 1-88). Kind of experiment: HPV1a E7 small-molecule binders, primary screen, biochemical, small-molecule microarray, residues 1-88, 635 nm (AID 1129). The note with it: small-molecule microarray binding, fluorescence 635 nm; higher = more signal.
For experiment [3], the target named is Focal adhesion kinase 1 (Homo sapiens) (UniProt Q05397). Kind of experiment: small-molecule microarray binders of FAK, primary screen, biochemical, 635/667 nm fluorescence, BSA, DTT (AID 1130).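 Also: composite of spot emission at 667 nm and signal to noise over triplicate slides.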 To be noted: PTK2 binding, 635 nm fluorescence, higher = more signal.
The subject of experiment [4] is Fibrinogen (Alexa647-labelled). Kind of experiment: fibrinogen binders on compound microarrays, profiling panel, artefact control for SMM control-protein annotation, biochemical, small-molecule microarray, 635/667 nm fluorescence (AID 1131).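 Also: z-score merges 667 nm fluorescence with per-spot signal-to-noise over triplicate slides.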 To be noted: fibrinogen-A647 binding fluorescence, higher = more signal.
Experiment [5] concerns the target Follistatin (Homo sapiens) (UniProt P19883). Description: follistatin binders on small-molecule microarrays, primary screen, biochemical, small-molecule microarray, 635/667 nm fluorescence (AID 1132). To be noted: FST binding, 635 nm fluorescence, higher = more signal.
Experiment [6] deals with Fibroblast growth factor 2 (Homo sapiens) (UniProt P09038). Kind of experiment: FGF2 binders on small-molecule microarrays, primary screen, biochemical, small-molecule microarray, 635/667 nm fluorescence (AID 1133). The note with it: small-molecule microarray binding, FGF2, fluorescence 635/667; higher = more signal.
Experiment [7] can be described thus: mitochondrial membrane potential change in A549 cells, profiling panel, cell-based, JC-1 fluorescence, basal, 24 h, 100 nL (AID 1138).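 Also: A549 lung adenocarcinoma cells under basal conditions with no added stimulus; test concentration not given here.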 The note with it: higher = more signal.
Experiment [8] deals with Lefty1. Description: Lefty1 binders on small-molecule microarrays, primary screen, biochemical, small-molecule microarray, 635/667 nm fluorescence (AID 1139). The note with it: small-molecule microarray binding, fluorescence 635/667; higher = more signal.
Experiment [9] relates to wheat germ agglutinin (Triticum aestivum), Alexa647-labelled. Description: wheat germ agglutinin binders on compound microarrays, profiling panel, artefact control for SMM control-protein annotation, biochemical, small-molecule microarray, 635/667 nm fluorescence (AID 1140).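 Also: score merges 667 nm feature emission with signal to noise over triplicate slides.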 The note with it: WGA-A647 binding, 635 nm fluorescence, higher = more signal.
The target of experiment [10] is Luciferin 4-monooxygenase (Photinus pyralis) (UniProt P08659). Description: firefly luciferase enzyme inhibitors, primary screen, biochemical, luminescence, purified enzyme, 2006 set (AID 1141).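 Also: cell-free assay with purified firefly luciferase at 100 ng per well in PBS; test concentration not given here.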 The note with it: SteadyGlo luminescence, 30 min, higher = more signal, called active from +8 up or from −8 down.
Experiment [11] relates to Wnt5a (protein binding on small-molecule microarray). Description: Wnt5a binders on small-molecule microarray, primary screen, biophysical, 635/667 nm fluorescence (AID 1142).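 Also: fluorescence read at 667 nm with signal to noise per printed feature.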 To be noted: 635 nm fluorescence, higher = more signal.
Experiment [12] is described as follows: cell viability in Huh7 cells, primary screen, cytotoxicity control for HCV replication inhibitor project, CellTiter-Glo luminescence, basal, 48 h (AID 1143).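 Also: Huh7 hepatoma cells carrying a hepatitis C replication reporter with no stimulus; test concentration not given here.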 To be noted: Huh7 HCV replicon, higher = more signal, called active from +8 up or from −8 down. On the technique in general: Cellular ATP, detected with luciferase, serves as a proxy for viable cell number.

Experiment [13] is described as follows: P. aeruginosa biofilm formation inhibitors, primary screen, PAO1 strain, BacTiter-Glo luminescence, LB-PBS (AID 1144). The note with it: 12 h, higher = more signal.
Experiment [14] can be described thus: CREB reporter modulators without forskolin, primary screen, cell-based, PC12, CRE-LacZ reporter, unstimulated (AID 1145). The note with it: no forskolin, luminescence, 4.5 h, higher = more signal, called active from +8 up or from −8 down.
Experiment [15] in a line: CREB reporter modulators under forskolin, primary screen, cell-based, PC12, CRE-LacZ reporter, forskolin-stimulated (AID 1146).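 Also: PC12 cells with 6xCRE LacZ reporter stimulated by forskolin 10 µM; beta-galactosidase reporter signal reflecting CREB driven transcription.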 The note with it: luminescence, 4.5 h, higher = more signal, called active from +8 up or from −8 down.
Experiment [16] addresses Streptavidin (Streptomyces avidinii) (UniProt P22629). Description: streptavidin binders on small-molecule microarray, primary screen, artefact control for SMM compound annotation, biophysical, 635/667 nm fluorescence (AID 1147).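 Also: signal reflects streptavidin binding to arrayed compounds as a control protein.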 To be noted: streptavidin binding, higher = more signal.
Experiment [17] is described as follows: small-molecule binders of probe aInhba, primary screen, biochemical, small-molecule microarray, 635/667 nm fluorescence (AID 1148).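 Also: score merges 667nm spot fluorescence with signal-to-noise for antibody binding to printed compounds.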 To be noted: higher = more signal.
Experiment [18] addresses Torsin-1A (Homo sapiens) (UniProt O14656). Kind of experiment: torsin A binders from cell lysate, primary screen, small-molecule microarray, wild-type, 635/667 nm (AID 1149). To be noted: COS7 hTOR1A-WT lysate, 635 nm fluorescence, higher = more signal.
The target is the same in experiment [19]. Description: small-molecule binders of mutant TOR1A in lysate, primary screen, cell lysate, small-molecule microarray, COS7 lysate, 635/667 nm fluorescence (AID 1150).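 Also: score pools 667 nm emission and signal to noise measuring lysate protein binding.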 The note with it: COS7 hTOR1A mutant lysate, 635 nm fluorescence, higher = more signal.
Experiment [20] relates to Sonic hedgehog protein (Shh). Kind of experiment: small-molecule binders of Shh protein, primary screen, biochemical, small-molecule microarray, 635/667 nm fluorescence (AID 1151).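 Also: Shh protein binding to compounds spotted on small-molecule microarray slides; score combines spot fluorescence intensity with signal-to-noise across triplicate slides.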 To be noted: small-molecule microarray binding, 635 nm fluorescence; higher = more signal.

Sequence of Fibroblast growth factor 2 (Homo sapiens) (P09038 whole entry, looked up): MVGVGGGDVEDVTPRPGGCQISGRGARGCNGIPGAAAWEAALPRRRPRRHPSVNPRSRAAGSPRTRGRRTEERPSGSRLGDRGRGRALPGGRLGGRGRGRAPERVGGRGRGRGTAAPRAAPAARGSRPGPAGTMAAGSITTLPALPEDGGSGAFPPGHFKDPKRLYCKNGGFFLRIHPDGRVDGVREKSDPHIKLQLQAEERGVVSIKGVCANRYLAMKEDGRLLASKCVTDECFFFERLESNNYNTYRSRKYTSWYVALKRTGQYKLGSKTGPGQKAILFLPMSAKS
Sequence of Follistatin (Homo sapiens) (P19883 whole entry, looked up): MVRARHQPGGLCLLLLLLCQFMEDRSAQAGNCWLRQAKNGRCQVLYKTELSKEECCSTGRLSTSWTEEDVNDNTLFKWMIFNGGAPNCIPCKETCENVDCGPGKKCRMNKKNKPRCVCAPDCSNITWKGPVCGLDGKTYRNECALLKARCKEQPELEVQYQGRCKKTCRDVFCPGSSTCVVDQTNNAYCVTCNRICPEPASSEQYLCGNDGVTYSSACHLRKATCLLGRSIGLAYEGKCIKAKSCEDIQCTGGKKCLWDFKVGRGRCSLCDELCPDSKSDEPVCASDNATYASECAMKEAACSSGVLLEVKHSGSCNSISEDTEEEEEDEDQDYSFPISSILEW
Sequence of Torsin-1A (Homo sapiens) (O14656 whole entry, looked up): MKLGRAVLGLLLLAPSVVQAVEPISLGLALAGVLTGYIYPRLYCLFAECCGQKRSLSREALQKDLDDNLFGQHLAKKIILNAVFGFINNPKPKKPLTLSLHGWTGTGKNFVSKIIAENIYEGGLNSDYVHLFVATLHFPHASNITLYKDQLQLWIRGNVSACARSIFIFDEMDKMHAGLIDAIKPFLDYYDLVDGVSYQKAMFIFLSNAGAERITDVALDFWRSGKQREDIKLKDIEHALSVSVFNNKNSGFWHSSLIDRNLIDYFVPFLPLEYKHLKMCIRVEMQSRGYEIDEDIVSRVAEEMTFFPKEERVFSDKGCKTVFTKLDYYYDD
Sequence of Focal adhesion kinase 1 (Homo sapiens) (Q05397 whole entry, looked up): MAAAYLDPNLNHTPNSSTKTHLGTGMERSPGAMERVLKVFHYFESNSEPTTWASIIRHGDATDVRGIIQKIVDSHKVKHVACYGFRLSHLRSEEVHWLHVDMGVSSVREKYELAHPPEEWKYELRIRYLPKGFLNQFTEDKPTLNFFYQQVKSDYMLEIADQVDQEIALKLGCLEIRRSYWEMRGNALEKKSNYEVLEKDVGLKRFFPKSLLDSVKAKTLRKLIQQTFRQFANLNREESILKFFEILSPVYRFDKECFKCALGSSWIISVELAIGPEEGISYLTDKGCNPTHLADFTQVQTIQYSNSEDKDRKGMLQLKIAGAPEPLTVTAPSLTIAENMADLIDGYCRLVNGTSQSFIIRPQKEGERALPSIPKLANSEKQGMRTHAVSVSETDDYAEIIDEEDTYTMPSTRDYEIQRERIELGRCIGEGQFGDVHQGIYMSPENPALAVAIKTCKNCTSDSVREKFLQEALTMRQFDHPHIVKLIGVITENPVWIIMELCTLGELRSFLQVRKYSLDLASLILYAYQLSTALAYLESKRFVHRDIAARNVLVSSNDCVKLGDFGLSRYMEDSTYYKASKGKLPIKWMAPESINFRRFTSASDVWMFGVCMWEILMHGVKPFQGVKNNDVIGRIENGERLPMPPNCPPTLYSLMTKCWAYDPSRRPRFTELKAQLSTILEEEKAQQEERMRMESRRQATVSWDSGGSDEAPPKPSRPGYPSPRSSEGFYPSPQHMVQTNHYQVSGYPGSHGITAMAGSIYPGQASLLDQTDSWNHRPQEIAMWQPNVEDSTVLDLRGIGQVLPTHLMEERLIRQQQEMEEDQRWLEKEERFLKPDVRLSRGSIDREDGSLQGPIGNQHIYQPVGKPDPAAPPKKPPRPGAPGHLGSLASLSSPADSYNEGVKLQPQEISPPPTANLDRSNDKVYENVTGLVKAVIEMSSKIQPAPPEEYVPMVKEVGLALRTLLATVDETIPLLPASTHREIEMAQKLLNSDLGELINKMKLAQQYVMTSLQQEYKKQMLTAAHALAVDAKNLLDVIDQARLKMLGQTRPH
Sequence of Streptavidin (Streptomyces avidinii) (P22629 whole entry, looked up): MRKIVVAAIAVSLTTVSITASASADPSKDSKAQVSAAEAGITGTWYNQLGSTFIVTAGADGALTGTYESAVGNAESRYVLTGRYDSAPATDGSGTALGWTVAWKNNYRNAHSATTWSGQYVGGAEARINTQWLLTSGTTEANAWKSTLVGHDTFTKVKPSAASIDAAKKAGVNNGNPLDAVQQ
Sequence of Luciferin 4-monooxygenase (Photinus pyralis) (P08659 whole entry, looked up): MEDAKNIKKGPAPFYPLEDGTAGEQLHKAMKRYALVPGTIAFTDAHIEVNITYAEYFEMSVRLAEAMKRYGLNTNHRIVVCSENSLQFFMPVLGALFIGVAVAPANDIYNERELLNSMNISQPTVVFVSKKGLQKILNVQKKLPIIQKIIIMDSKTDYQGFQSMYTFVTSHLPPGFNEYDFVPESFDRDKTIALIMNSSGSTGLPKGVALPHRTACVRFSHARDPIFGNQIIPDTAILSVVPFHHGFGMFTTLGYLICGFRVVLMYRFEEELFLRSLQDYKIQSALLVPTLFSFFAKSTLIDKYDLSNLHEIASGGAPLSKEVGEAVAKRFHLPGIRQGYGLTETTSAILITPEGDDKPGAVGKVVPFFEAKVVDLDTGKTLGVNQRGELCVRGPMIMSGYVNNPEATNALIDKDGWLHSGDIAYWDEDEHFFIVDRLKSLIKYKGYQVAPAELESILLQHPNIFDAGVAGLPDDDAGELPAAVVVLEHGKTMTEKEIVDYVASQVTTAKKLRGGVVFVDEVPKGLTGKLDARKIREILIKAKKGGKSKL

Consider `COC(=O)CC=C[C@@H](C)[C@@H](C=NOC[C@H]1O[C@H](c2ccccc2)C=C[C@@H]1Oc1ccc(OC)cc1)OC`, for which the composite z-score was 0.162 in experiment [1]; -0.499 in [2]; -0.103 in experiment [3]; -0.313 in [4]; 0.22 in experiment [5]; -0.435 in [6]. Moreover, the composite z-score in [8] is -0.0398; in [9] it was -0.0524; in [11] it was 0.0372; in [16], -0.682; in experiment [17] it was -0.208; in experiment [18], -0.52. In addition, the composite z-score in [19] was -0.305; in experiment [20], 0.161. In addition, the z-score in experiment [7] was 0.0691; in experiment [10], 0.4 (inactive); in experiment [12], -0.193 (inactive); in experiment [13], 0.257 (inactive); in [14], 1.34 (inactive); in [15] it was 0.611 (inactive).

With `CC(C)CON=C1C[C@@H](O)[C@@H](O)[C@@H]2[C@@H]3C(=O)N(c4cccc(Oc5ccccc5)c4)C(=O)[C@@H]3CC[C@@H]12`, the composite z-score in experiment [1] came to 0.89; in experiment [2] it was 0.762; in [3], 0.0599; in [4], 1.02; in experiment [5], 0.266; in experiment [6], 0.314. Also, the composite z-score in experiment [8] is 0.13; in experiment [9], 0.561; in experiment [11] it was 0.0462; in [16] it was 0.977; in experiment [17], -0.016; in experiment [18], 0.486. Also, the composite z-score came out at 0.181 in experiment [19] and 1.7 in [20]. For the same molecule, the z-score in [7] was -0.289; in [10], -0.172 (inactive); in experiment [12], -1.26 (inactive); in experiment [13], 0.272 (inactive); in experiment [14], -0.11 (inactive); in experiment [15], 0.0421 (inactive).

As to `Cc1cc2c(nc1C)CCCCN2CC(C)ON=C1[C@H]2CCn3c(=O)n(-c4ccccc4)c(=O)n3[C@H]2[C@H](O)[C@@H]2O[C@H]12` (stereo not given in full), the composite z-score in experiment [1] was 0.761; in experiment [2], -0.0951; in [3], -0.0065; in experiment [4] it was 0.7; in [5], 0.7; in [6] it was 0.875. The composite z-score in [8] is 1.31; in experiment [9], 1; in experiment [11], 0.384; in experiment [16] it was -0.251; in experiment [17], -0.125; in experiment [18], -0.0459. For the same molecule, the composite z-score is -0.136 in experiment [19] and 0.829 in [20]. Besides, the z-score in [7] was -0.196; in experiment [10] it was -0.661 (inactive); in experiment [12], -0.299 (inactive); in [13], 0.888 (inactive); in [14] it was -1.21 (inactive); in experiment [15], -0.379 (inactive).

`O=C1C[C@@H](O)[C@@H](O)[C@@H]2[C@@H]3C(=O)N(c4cccc(Oc5ccccc5)c4)C(=O)[C@@H]3CC[C@H]12`: the composite z-score was -0.0123 in experiment [1]; 0.818 in [2]; -0.031 in [3]; 0.345 in [4]; 0.505 in [5]; 0.31 in experiment [6]. Further, the composite z-score was 0.471 in [8]; 0.268 in experiment [9]; 0.114 in [11]; 0.0742 in [16]; -0.183 in experiment [17]; 0.162 in experiment [18]. Moreover, the results for the composite z-score in experiment [19] and in experiment [20] were 0.331 and 0.669, respectively. For the same molecule, the z-score in experiment [7] was 1.23; in [10], -0.275 (inactive); in experiment [12], 0.393 (inactive); in experiment [13], 0.247 (inactive); in [14] it was 2.51 (inactive); in [15] it was 0.287 (inactive).

Regarding `CCOC(=O)[C@H](Cc1ccccc1)NC(=O)OC1CC(CCC2CC(CC)=NO2)OC2(CCCC(COC(=O)NCCC(C)C)O2)C1` (stereo not given in full), the composite z-score in [1] was 0.272; in [2], 0.55; in [3] it was 0.271; in experiment [4], 0.305; in experiment [5], 0.0871; in [6] it was 0.342. Further, the composite z-score in experiment [8] is -0.033; in [9] it was 0.668; in [11], 0.0453; in experiment [16], 0.851; in experiment [17], -0.154; in experiment [18] it was -0.182. Moreover, the values for the composite z-score in experiment [19] and in experiment [20] were 0.225 and 0.135, respectively. Further, the z-score in experiment [7] is -0.0991; in [10], 0.772 (inactive); in experiment [12], -0.24 (inactive); in experiment [13] it was 0.636 (inactive); in experiment [14] it was 0.105 (inactive); in experiment [15], 0.703 (inactive).
